The record followed here is PubChem BioAssay (Tox21).

Records with an inconclusive call do not appear. Calls of active or inactive are those of the source. Unless noted, calls come from the whole dose curve; as a rule, active = well fitted curve in the direction sought with a large enough effect in the repeat runs; inconclusive = weak or mixed curves; inactive = no such curve, though single readings can be large; an effect the other way counts as inactive or inconclusive.

Assay [1] in a line: qHTS assay to identify aromatase inhibitors - cell viability counter screen (AID 743084).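 Note: cells stimulated with testosterone during compound exposure; nearly all actives have a fitted effect of over 55% in size.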
The target of assay [2] is Aryl hydrocarbon receptor (Homo sapiens) (UniProt P35869). Briefly: qHTS assay to identify small molecule that activate the aryl hydrocarbon receptor (AhR) signaling pathway (AID 743085).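 For activation: HG2L7.5c1 human HepG2 liver cells with stably integrated DRE-driven firefly reporter; series mostly up to about 70 µM.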 Note: nearly all actives have a fitted effect of over 15% in size. Note: potency is the fitted concentration of half-maximal effect. In a few lines:
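HepG2 cells (HG2L7.5c1) stably carrying a firefly luciferase reporter driven by 20 dioxin responsive elements were exposed to compound for 24 h at 37C after a 5 h settling period; luminescence rise (ONE-Glo) indicated activation.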

Assay [3] in a line: qHTS assay to identify small molecule that activate the aryl hydrocarbon receptor (AhR) signaling pathway - cell viability counter screen (AID 743086).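 Note: HepG2 liver cells carrying the AhR DRE luciferase reporter; series mostly up to about 70 µM; nearly all actives have a fitted effect of over 45% in size.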 In a few lines:
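HepG2-AhR-luc (HG2L7.5c1) cells, 4000/well, treated 24 h at 37 C with compound; viability measured as CellTiter-Fluor fluorescence after 30 min in the same wells as the luciferase read.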

Assay [4] concerns the target Peroxisome proliferator-activated receptor gamma (Homo sapiens) (UniProt P37231). Briefly: qHTS assay to identify small molecule agonists of the peroxisome proliferator-activated receptor gamma (PPARg) signaling pathway (AID 743094; active = well fitted activation curve with a large enough effect in the signal ratio in the repeat runs, not every such curve was filed as active; the % refers to the signal ratio). The method, boiled down: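 Stably transfected HEK293H cells (GeneBLAzer PPARg UAS-bla) were incubated with test substances for 17 h at 37C after a 5 h pre-incubation; beta-lactamase activity was then detected by FRET substrate fluorescence.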

For assay [5] the target is unchanged. Briefly: qHTS assay to identify small molecule antagonists of the peroxisome proliferator-activated receptor gamma (PPARg) signaling pathway (AID 743191; calls by dose curve; note: series mostly up to about 63 µM; nearly all actives have a fitted effect of over 30% in size). In a few lines: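 GeneBLAzer PPARg UAS-bla HEK293H cells, 5 h post-plating, exposed to compounds 17 h at 37C. LiveBLAzer B/G FRET substrate added for 1 h at room temperature; beta-lactamase reporter read by fluorescence intensity.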

A short description of assay [6]: qHTS assay for small molecule agonists of the antioxidant response element (ARE) signaling pathway (AID 743202; active = well fitted activation curve with a large enough effect in the signal ratio in the repeat runs, not every such curve was filed as active; the % refers to the signal ratio; note: potency is the fitted concentration of half-maximal effect). In a few lines: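 Agonist mode reporter screen: HepG2 cells with ARE-controlled beta-lactamase are incubated with test compounds for 16 h at 37 C, and beta-lactamase activity is measured as fluorescence of cleaved B/G FRET substrate.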
A short description of assay [7]: qHTS assay for small molecule agonists of the antioxidant response element (ARE) signaling pathway - cell viability counter screen (AID 743203; calls by dose curve; note: nearly all actives have a fitted effect of over 55% in size). In a few lines:
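Cells (ARE-bla HepG2, 2,000/well) receive DMSO-dissolved compounds after a 5 hrs rest. Plates incubate 16 hrs at 37C/5% CO2. CellTiter-Glo luminescence is then recorded after 30 min at room temperature.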

Assay [8] is described as follows: qHTS assay for small molecule activators of the heat shock response signaling pathway - cell viability counter screen (AID 743209). Note: nearly all actives have a fitted effect of over 50% in size. In a few lines: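 Quantitative HTS format, Tox21 10K library. HeLa cells carrying an HSE-driven beta-lactamase reporter were treated 5 h at 37 C, then assessed for viability by CellTiter-Glo luminescence.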
A short description of assay [9]: qHTS assay to identify small molecule agonists of the peroxisome proliferator-activated receptor delta (PPARd) signaling pathway - cell viability counter screen (AID 743211). Note: nearly all actives have a fitted effect of over 55% in size. The method, boiled down:
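PPARd-bla HEK293H cells (UAS-beta-lactamase reporter) were treated with compounds for 17 h at 37 C. Viability was then read in the same wells by CellTiter-Glo luminescence after 30 min at room temperature.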

Assay [10] deals with Peroxisome proliferator-activated receptor delta (Homo sapiens) (UniProt Q03181). Briefly: qHTS assay to identify small molecule agonists of the peroxisome proliferator-activated receptor delta (PPARd) signaling pathway (AID 743212; calls by dose curve). The method, boiled down:
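Quantitative high-throughput agonist screen in a HEK293H beta-lactamase reporter line under UAS control. Compounds in DMSO, at 37 C. Fluorescence read after 2 h with FRET substrate at room temperature.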

Assay [11] is described as follows: qHTS assay to identify small molecule antagonists of the peroxisome proliferator-activated receptor delta (PPARd) signaling pathway - cell viability counter screen (AID 743213). Note: nearly all actives have a fitted effect of over 50% in size. In a few lines: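 CellTiter-Glo was added to PPARd-bla HEK293H wells following 17 h compound treatment in the presence of 300 nM L165041. Luminescence was recorded after 30 min at room temperature.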

The target of assay [12] is Peroxisome proliferator-activated receptor delta (Homo sapiens) (UniProt Q03181). Briefly: qHTS assay to identify small molecule antagonists of the peroxisome proliferator-activated receptor delta (PPARd) signaling pathway (AID 743215; active = well fitted inhibition curve with a large enough effect in the signal ratio in the repeat runs, not every such curve was filed as active; the % refers to the signal ratio;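 note: cells stimulated with agonist L165041 at 300 nM final during compound exposure; series mostly up to about 62 µM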). In a few lines: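 Antagonist-mode beta-lactamase reporter screen: HEK293H cells with UAS-bla under PPARd control, stimulated by 300 nM L165041 (final) alongside test compound for 17 h at 37 C, then FRET fluorescence after 2 h substrate incubation.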
Sequence of Peroxisome proliferator-activated receptor delta (Homo sapiens) (Q03181 whole entry, looked up): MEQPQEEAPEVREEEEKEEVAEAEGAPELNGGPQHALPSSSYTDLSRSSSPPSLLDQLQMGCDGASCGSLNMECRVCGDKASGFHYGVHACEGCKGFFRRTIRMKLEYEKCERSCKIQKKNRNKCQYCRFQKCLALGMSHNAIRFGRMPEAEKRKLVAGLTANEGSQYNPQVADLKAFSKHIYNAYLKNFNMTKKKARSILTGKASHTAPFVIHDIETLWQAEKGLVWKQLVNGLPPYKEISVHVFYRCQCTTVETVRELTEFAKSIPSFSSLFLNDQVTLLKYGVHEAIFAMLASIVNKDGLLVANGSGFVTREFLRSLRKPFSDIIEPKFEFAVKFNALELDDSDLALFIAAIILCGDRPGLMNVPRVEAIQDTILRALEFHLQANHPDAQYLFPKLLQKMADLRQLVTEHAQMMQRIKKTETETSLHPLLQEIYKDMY

Assay [13] in a line: qHTS assay to identify small molecule agonists of the farnesoid-X-receptor (FXR) signaling pathway - cell viability counter screen (AID 743218). Note: nearly all actives have a fitted effect of over 45% in size. In a few lines:
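In GeneBLAzer FXR-UAS-bla HEK 293T cells, compounds act for 16 h at 37 C. Cell viability is then scored in the reporter wells by CellTiter-Glo, 30 min at RT, luminescence.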

The target of assay [14] is Bile acid receptor (Homo sapiens) (UniProt Q96RI1). Description: qHTS assay to identify small molecule agonists of the farnesoid-X-receptor (FXR) signaling pathway (AID 743220; active = well fitted activation curve with a large enough effect in the signal ratio in the repeat runs, not every such curve was filed as active; the % refers to the signal ratio). The method, boiled down:
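Beta-lactamase reporter under UAS control in GeneBLAzer FXR HEK 293T cells (5000/well) measured with LiveBLAzer FRET substrate after 2 h at room temperature. Compound exposure lasted 16 h at 37C.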

The nature of assay [15]: qHTS assay to identify small molecule antagonists of the farnesoid-X-receptor (FXR) signaling pathway - cell viability counter screen (AID 743221; active = well fitted cell-killing curve with a large enough effect in the repeat runs, not every such curve was filed as active; note: nearly all actives have a fitted effect of over 50% in size). In a few lines:
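FXR-UAS-bla HEK 293T cells were treated with test compounds plus chenodeoxycholic acid (50 uM final) for 16 h at 37 C. Cell viability in the same wells was then read as CellTiter-Glo luminescence after 30 min at room temperature.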

In assay [16] the target is Vitamin D3 receptor (Homo sapiens) (UniProt P11473). Description: qHTS assay to identify small molecule agonists of the vitamin D receptor (VDR) signaling pathway (AID 743222; calls by dose curve). In a few lines:
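Agonist activity measured in VDR-bla reporter cells. Exposure 16 h, 37C, 5% CO2; detection by B/G FRET substrate, 2 h RT.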

Assay [17] has the same target. Description: qHTS assay to identify small molecule antagonists of the vitamin D receptor (VDR) signaling pathway (AID 743223; active = well fitted inhibition curve with a large enough effect in the signal ratio in the repeat runs, not every such curve was filed as active; the % refers to the signal ratio). The method, boiled down: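 VDR-bla cells were plated, incubated 4 h at 37C, then given compound and 1alpha,25-dihydroxyvitamin D3 (3 nM final). After 16 h at 37C, LiveBLAzer B/G FRET substrate was added for 2 h at room temperature and fluorescence read.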

Assay [18] is described as follows: qHTS assay to identify small molecule antagonists of the peroxisome proliferator-activated receptor gamma (PPARg) signaling pathway - cell viability counter screen (AID 743194). Note: nearly all actives have a fitted effect of over 55% in size. In a few lines: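 Cytotoxicity counter screen in PPARg-bla HEK293H cells, same wells as reporter assay. Compounds plus 50 nM rosiglitazone (final) for 17 h at 37 C, then viability read by CellTiter-Glo luminescence.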

Assay [19] addresses Bile acid receptor (Homo sapiens) (UniProt Q96RI1). Description: qHTS assay to identify small molecule antagonists of the farnesoid-X-receptor (FXR) signaling pathway (AID 743217; active = well fitted inhibition curve with a large enough effect in the signal ratio in the repeat runs, not every such curve was filed as active; the % refers to the signal ratio). In a few lines: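 Beta-lactamase reporter under UAS control in HEK 293T cells; compound exposure 16 h at 37 °C in the presence of chenodeoxycholic acid (50 uM final); signal from B/G FRET substrate after 2 h at room temperature.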

Assay [20] in a line: qHTS assay for small molecule activators of the heat shock response signaling pathway (AID 743210; active = well fitted activation curve with a large enough effect in the signal ratio in the repeat runs, with a control signal flat, not every such curve was filed as active; the % refers to the signal ratio; note: series mostly up to about 63 µM). In a few lines:
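Quantitative high-throughput format using an engineered HeLa line in which heat shock response elements drive beta-lactamase; after 5 h with compound, cells received a B/G FRET substrate and fluorescence was read.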

Sequence of Aryl hydrocarbon receptor (Homo sapiens) (P35869 whole entry, looked up): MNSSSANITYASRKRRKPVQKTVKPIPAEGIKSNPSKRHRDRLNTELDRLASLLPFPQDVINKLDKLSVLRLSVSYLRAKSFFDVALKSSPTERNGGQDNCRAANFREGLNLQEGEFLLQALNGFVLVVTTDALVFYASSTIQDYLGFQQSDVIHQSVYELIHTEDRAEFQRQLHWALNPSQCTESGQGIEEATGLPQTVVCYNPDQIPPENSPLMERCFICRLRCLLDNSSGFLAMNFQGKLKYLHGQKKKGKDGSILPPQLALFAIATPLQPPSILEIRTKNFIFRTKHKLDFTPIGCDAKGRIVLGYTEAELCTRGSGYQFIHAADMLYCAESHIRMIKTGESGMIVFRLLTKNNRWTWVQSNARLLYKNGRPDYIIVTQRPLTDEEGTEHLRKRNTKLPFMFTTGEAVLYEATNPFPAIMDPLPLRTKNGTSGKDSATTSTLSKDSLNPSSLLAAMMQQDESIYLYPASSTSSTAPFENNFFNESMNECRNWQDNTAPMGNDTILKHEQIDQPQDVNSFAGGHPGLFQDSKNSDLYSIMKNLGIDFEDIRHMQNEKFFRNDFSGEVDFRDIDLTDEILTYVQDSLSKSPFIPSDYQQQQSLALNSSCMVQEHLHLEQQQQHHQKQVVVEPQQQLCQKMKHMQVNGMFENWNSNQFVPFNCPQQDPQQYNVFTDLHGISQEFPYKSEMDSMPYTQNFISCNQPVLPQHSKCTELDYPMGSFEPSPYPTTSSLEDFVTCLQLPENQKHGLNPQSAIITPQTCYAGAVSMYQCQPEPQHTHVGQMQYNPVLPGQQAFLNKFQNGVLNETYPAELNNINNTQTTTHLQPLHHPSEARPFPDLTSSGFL
Sequence of Bile acid receptor (Homo sapiens) (Q96RI1 whole entry, looked up): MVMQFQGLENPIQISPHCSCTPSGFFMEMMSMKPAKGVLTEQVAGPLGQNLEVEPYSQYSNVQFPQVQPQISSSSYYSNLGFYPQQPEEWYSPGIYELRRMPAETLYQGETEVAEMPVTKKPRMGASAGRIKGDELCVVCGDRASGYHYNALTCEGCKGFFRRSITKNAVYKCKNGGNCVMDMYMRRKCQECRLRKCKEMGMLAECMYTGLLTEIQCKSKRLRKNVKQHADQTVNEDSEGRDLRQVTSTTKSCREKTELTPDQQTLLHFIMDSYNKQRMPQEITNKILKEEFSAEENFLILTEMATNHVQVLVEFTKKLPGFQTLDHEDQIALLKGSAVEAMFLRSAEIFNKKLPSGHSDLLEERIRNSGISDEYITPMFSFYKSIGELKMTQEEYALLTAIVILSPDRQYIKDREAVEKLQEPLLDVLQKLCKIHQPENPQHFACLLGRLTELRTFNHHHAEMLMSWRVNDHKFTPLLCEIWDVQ
Sequence of Peroxisome proliferator-activated receptor gamma (Homo sapiens) (P37231 whole entry, looked up): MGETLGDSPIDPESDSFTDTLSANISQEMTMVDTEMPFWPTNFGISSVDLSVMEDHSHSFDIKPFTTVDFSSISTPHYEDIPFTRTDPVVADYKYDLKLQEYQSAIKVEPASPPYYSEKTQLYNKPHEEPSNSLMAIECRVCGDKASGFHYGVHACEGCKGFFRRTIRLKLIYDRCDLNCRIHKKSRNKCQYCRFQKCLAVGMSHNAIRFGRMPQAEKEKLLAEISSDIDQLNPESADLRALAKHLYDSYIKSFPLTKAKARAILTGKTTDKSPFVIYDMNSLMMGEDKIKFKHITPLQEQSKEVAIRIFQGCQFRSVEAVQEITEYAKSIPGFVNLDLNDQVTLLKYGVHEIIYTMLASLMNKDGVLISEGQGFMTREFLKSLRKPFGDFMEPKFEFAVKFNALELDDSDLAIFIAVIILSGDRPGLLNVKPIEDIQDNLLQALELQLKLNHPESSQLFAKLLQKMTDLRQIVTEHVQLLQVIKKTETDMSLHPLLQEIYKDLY
Sequence of Vitamin D3 receptor (Homo sapiens) (P11473 whole entry, looked up): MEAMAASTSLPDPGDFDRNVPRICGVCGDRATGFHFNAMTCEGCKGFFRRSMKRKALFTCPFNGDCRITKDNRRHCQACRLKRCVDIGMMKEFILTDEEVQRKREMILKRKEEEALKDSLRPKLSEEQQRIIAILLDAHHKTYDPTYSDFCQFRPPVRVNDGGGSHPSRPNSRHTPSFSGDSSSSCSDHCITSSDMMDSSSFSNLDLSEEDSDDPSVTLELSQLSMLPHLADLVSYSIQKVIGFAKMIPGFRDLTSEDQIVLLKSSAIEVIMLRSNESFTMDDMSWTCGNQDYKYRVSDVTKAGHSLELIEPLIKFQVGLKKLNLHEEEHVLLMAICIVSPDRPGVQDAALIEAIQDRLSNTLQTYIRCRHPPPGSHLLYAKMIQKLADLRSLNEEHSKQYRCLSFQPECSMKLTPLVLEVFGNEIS

Turning to `CC1OC(=O)C(C)OC1=O` (stereo unspecified), the Potency result in [1], in [2], in assay [3], in [4], in assay [5] and in assay [6] was “inactive” throughout. The Potency entry in assay [7], in assay [8], in assay [9], in assay [10], in assay [11] and in assay [12] was “inactive” throughout. Further, the Potency result in [13], in assay [14], in [15] and in [16] was “inactive” throughout. Further, in [17], the call was inactive.

Turning to `Nc1ccc(S(=O)(=O)Nc2ccccc2)cc1`, the Potency result in assay [1], in assay [2], in assay [3], in assay [4], in assay [5] and in [6] was “inactive” in each case. Also, the Potency entry in assay [7], in assay [8], in [9], in assay [11], in assay [12] and in [13] was “inactive” each time. For the same compound, the Potency entry in assay [15] is “inactive”.

In the case of `CCCCOC(=O)CCCCCCCC(=O)OCCCC`, the Potency entry in assay [1], in assay [2], in assay [3], in assay [4], in assay [5] and in assay [18] was “inactive” throughout. For the same compound, the Potency entry in [7], in assay [8], in assay [9], in assay [19], in [13] and in [14] was “inactive” each time. The Potency result in assay [15] and in assay [16] was “inactive” throughout.

Take `OC(CN1CCC(Cc2ccc(F)cc2)CC1)c1ccc(Cl)cc1` (stereo unspecified): the Potency result in assay [1], in assay [2], in [3], in [4], in assay [5] and in assay [18] was “inactive” each time. The Potency entry in [8], in assay [9], in assay [11], in assay [19], in [13] and in [14] was “inactive” in each case. The Potency result in [15] was “inactive”.

Consider `NC(=O)C(c1ccccc1)(c1ccccc1)[C@@H]1CCN(CCc2ccc3c(c2)CCO3)C1`, for which the Potency entry in assay [1], in assay [2], in assay [3], in [4], in [5] and in assay [18] was “inactive” each time. Moreover, the Potency result in [7], in assay [8], in assay [9], in assay [15] and in assay [16] was “inactive” in each case. Besides, the outcome in [17] was inactive.

In the case of `S=C([S-])NCCNC(=S)[S-].[Mn+2]`, the Potency result in assay [1], in assay [2], in assay [3], in assay [4], in [5] and in [7] was “inactive” throughout. In addition, the Potency entry in [8], in assay [15] and in [16] was “inactive” throughout. In addition, the Potency in [6] was 6.86 µM (active).

Regarding `CCCCCCCCCCCC(=O)OC[C@@H](O)[C@H]1OC[C@H](OCCO)[C@H]1OCCO`, the Potency entry in assay [1], in assay [2], in assay [3], in [4], in [5] and in assay [18] was “inactive” in each case. Besides, the Potency result in assay [7], in assay [8], in assay [10], in assay [15] and in [16] was “inactive” each time.

With `OC[C@H]1O[C@@H](OCCc2ccc(O)cc2)[C@H](O)[C@@H](O)[C@@H]1O`, the Potency result in assay [1], in [2], in assay [3], in assay [4], in assay [5] and in assay [18] was “inactive” throughout. Besides, the Potency entry in [7], in [8], in assay [9], in [10], in assay [11] and in assay [12] was “inactive” throughout. Besides, the Potency entry in [19], in assay [13], in assay [14] and in [16] was “inactive” each time.

In the case of `COc1cc(Cl)c(OC)cc1N`, the Potency entry in [1], in assay [3], in assay [4], in [5], in assay [18] and in assay [7] was “inactive” in each case. The Potency entry in assay [8], in [20], in assay [10], in [12], in assay [13] and in [14] was “inactive” throughout. For the same compound, the Potency entry in [16] is “inactive”. In assay [2], the Potency was 30.6 µM (active). In assay [17], the compound was called inactive.
